Source: PubChem BioAssay (EPA / NIEHS)
Activity calls are given as the source filed them. How the source made its calls: active means hit-call score of the fitted dose curve at least 0.9, where 1 is the maximum; inactive means score below 0.9.

Assays:
Details in all cases: mRNA level, 48 h; actives raise or lower the signal
[1] = read-out: Glutathione S-Transferase (GSTA2), GSTA2 (gene 2939); assay: LTEA_HepaRG_GSTA2: Life Technologies and Expression Analysis (LTEA) Assay for Glutathione S-Transferase (GSTA2) using HepaRG (AID 2283497)
In short: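 Human HepaRG cells, plated 48 h, then exposed in serum-free induction medium for 48 h to eight half-log concentrations up to 100 uM in 0.5% DMSO, duplicate. GSTA2 mRNA by qRT-PCR, normalized to ACTB/GAPDH/POLR2A; bidirectional fit versus DMSO.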

[2] = read-out: Glutamate-cysteine ligase catalytic (GCLC), GCLC (gene 2729); assay: LTEA_HepaRG_GCLC: Life Technologies and Expression Analysis (LTEA) Assay for Glutamate-cysteine ligase catalytic (GCLC) using HepaRG (AID 2283498)
In short: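 Differentiated human HepaRG cells, plated 48 h then switched to serum-free induction medium, were exposed in duplicate for 48 h to 8 half-log concentrations topping at 100 uM in 0.5% DMSO. GCLC mRNA was quantified by qRT-PCR against ACTB, GAPDH and POLR2A.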

[3] = read-out: growth arrest and DNA damage 45 (GADD45G), GADD45G (gene 10912); assay: LTEA_HepaRG_GADD45G: Life Technologies and Expression Analysis (LTEA) Assay for growth arrest and DNA damage 45 (GADD45G) using HepaRG (AID 2283499)
In short: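 Differentiated human HepaRG cells in serum-free induction medium were exposed for 48 h to 8 half-log concentrations up to 100 uM in 0.5% DMSO, in duplicate. GADD45G mRNA was measured by TaqMan qRT-PCR, normalised to ACTB, GAPDH and POLR2A, and fitted bidirectionally against DMSO.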

[4] = read-out: Glutamate-cysteine ligase regulatory (GCLM), GCLM (gene 2730); assay: LTEA_HepaRG_GCLM: Life Technologies and Expression Analysis (LTEA) Assay for Glutamate-cysteine ligase regulatory (GCLM) using HepaRG (AID 2283500)
In short: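 Differentiated HepaRG cells exposed 48 h in serum-free induction medium to eight half-log concentrations up to 100 uM (0.5% DMSO). GCLM mRNA by TaqMan qRT-PCR, normalized to ACTB, GAPDH and POLR2A; bidirectional fit versus DMSO.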

[5] = read-out: Glutathione S-transferase M3 (GSTM3), GSTM3 (gene 2947); assay: LTEA_HepaRG_GSTM3: Life Technologies and Expression Analysis (LTEA) Assay for Glutathione S-transferase M3 (GSTM3) using HepaRG (AID 2283501)
In short: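 Differentiated HepaRG cells in serum-free induction medium were exposed in duplicate for 48 h to 8 half-log concentrations up to 100 uM in 0.5% DMSO. GSTM3 mRNA was measured by TaqMan qRT-PCR, normalized to ACTB/GAPDH/POLR2A, and fitted bidirectionally versus DMSO.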

[6] = read-out: Heat shock 70 kDa protein 1 (HSPA1A), gene 3303; assay: LTEA_HepaRG_HSPA1A: Life Technologies and Expression Analysis (LTEA) Assay for Heat shock 70 kDa protein 1 (HSPA1A) using HepaRG (AID 2283502)
In short: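 Human HepaRG cells in serum-free induction medium were exposed in duplicate for 48 h to 8 half-log concentrations, highest 100 uM, in 0.5% DMSO. HSPA1A mRNA read by TaqMan qRT-PCR, normalized to ACTB, GAPDH, POLR2A, fitted bidirectionally against DMSO.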

[7] = read-out: Hypoxia-inducible factor 1-alpha (Homo sapiens) (UniProt Q16665); assay: LTEA_HepaRG_HIF1A: Life Technologies and Expression Analysis (LTEA) Assay for Hypoxia-inducible factor 1 (HIF1A) Trancription factor using HepaRG (AID 2283503)
In short: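 Differentiated HepaRG cells in serum-free induction medium exposed 48 h, in duplicate, to 8-point half-log series from 100 uM in 0.5% DMSO. HIF1A mRNA measured by TaqMan qRT-PCR, normalized to ACTB/GAPDH/POLR2A, fitted bidirectionally versus DMSO.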

[8] = read-out: 3-Hydroxy-3-Methylglutaryl-CoA Synthase 2 (HMGCS2), HMGCS2 (gene 3158); assay: LTEA_HepaRG_HMGCS2: Life Technologies and Expression Analysis (LTEA) Assay for 3-Hydroxy-3-Methylglutaryl-CoA Synthase 2 (HMGCS2) using HepaRG (AID 2283504)
In short: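 Differentiated human HepaRG cells were exposed in duplicate for 48 h in serum-free induction medium to eight concentrations (top 100 uM, half-log steps, 0.5% DMSO). HMGCS2 mRNA was quantified by TaqMan qRT-PCR, normalised to ACTB, GAPDH and POLR2A, then fitted bidirectionally against DMSO.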

[9] = read-out: HGF (gene 3082); assay: LTEA_HepaRG_HGF: Life Technologies and Expression Analysis (LTEA) Assay for Hepatocyte Growth Facto (HGF) using HepaRG (AID 2283505)
In short: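 Differentiated human HepaRG cells in serum-free induction medium were exposed in duplicate for 48 h to eight concentrations (top 100 uM, half-log steps, 0.5% DMSO). HGF mRNA was quantified by qRT-PCR, normalized to ACTB, GAPDH and POLR2A.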

[10] = read-out: Insulin Like Growth Factor 1 (IGF1), IGF1 (gene 3479); assay: LTEA_HepaRG_IGF1: Life Technologies and Expression Analysis (LTEA) Assay for Insulin Like Growth Factor 1 (IGF1) using HepaRG (AID 2283506)
In short: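 Differentiated HepaRG cells in serum-free induction medium, exposed 48 h in duplicate to 8 half-log concentrations up to 100 uM in 0.5% DMSO. IGF1 mRNA by Fluidigm qRT-PCR, normalised to ACTB, GAPDH and POLR2A.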

[11] = read-out: Intercellular Adhesion Molecule 1 (ICAM1), ICAM1 (gene 3383); assay: LTEA_HepaRG_ICAM1: Life Technologies and Expression Analysis (LTEA) Assay for Intercellular Adhesion Molecule 1 (ICAM1) using HepaRG (AID 2283507)
In short: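 Differentiated HepaRG cells in serum-free induction medium were exposed in duplicate for 48 h to eight half-log concentrations up to 100 uM in 0.5% DMSO. Transcript levels were measured by qRT-PCR normalized to ACTB, GAPDH and POLR2A; bidirectional fits relative to DMSO.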

[12] = read-out: Insulin-like growth factor-binding protein 1 (IGFBP1), IGFBP1 (gene 3484); assay: LTEA_HepaRG_IGFBP1: Life Technologies and Expression Analysis (LTEA) Assay for Insulin-like growth factor-binding protein 1 (IGFBP1) using HepaRG (AID 2283508)
In short: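 Differentiated human HepaRG cells in serum-free induction medium were exposed in duplicate for 48 h to eight concentrations, top 100 uM with half-log dilutions, in 0.5% DMSO. Transcript levels came from qRT-PCR normalised to ACTB, GAPDH and POLR2A, fitted bidirectionally against DMSO.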

[13] = read-out: Interleukin 6 (IL6), IL6 (gene 3569); assay: LTEA_HepaRG_IL6: Life Technologies and Expression Analysis (LTEA) Assay for Interleukin 6 (IL6) using HepaRG (AID 2283509)
In short: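 Differentiated human HepaRG cells, plated 48 h then switched to serum-free induction medium, were exposed in duplicate for 48 h to eight half-log concentrations up to 100 uM in 0.5% DMSO. IL6 mRNA measured by qRT-PCR, normalized to ACTB/GAPDH/POLR2A.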

[14] = read-out: Interleukin 6 Receptor (IL6R), IL6R (gene 3570); assay: LTEA_HepaRG_IL6R: Life Technologies and Expression Analysis (LTEA) Assay for Interleukin 6 Receptor (IL6R) using HepaRG (AID 2283510);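 on AC50: TaqMan qRT-PCR signal normalized to ACTB GAPDH and POLR2A housekeeping genes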
In short: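 Differentiated HepaRG cells, plated 48 h, then exposed in duplicate for 48 h in serum-free induction medium to 8 half-log concentrations (top 100 uM, 0.5% DMSO). IL6R mRNA measured by TaqMan qRT-PCR, normalized to ACTB/GAPDH/POLR2A; bidirectional fit vs DMSO.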

[15] = read-out: Potassium channel subfamily K member 1 (KCNK1), KCNK1 (gene 3775); assay: LTEA_HepaRG_KCNK1: Life Technologies and Expression Analysis (LTEA) Assay for Potassium channel subfamily K member 1 (KCNK1) using HepaRG (AID 2283511)
In short: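 Differentiated human HepaRG cells in serum-free induction medium were exposed in duplicate for 48 h to 8 half-log concentrations up to 100 uM in 0.5% DMSO. KCNK1 mRNA was measured by TaqMan qRT-PCR, normalized to ACTB, GAPDH and POLR2A, and fitted bidirectionally versus DMSO.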

[16] = read-out: Keratin 19 (KRT19), KRT19 (gene 3880); assay: LTEA_HepaRG_KRT19: Life Technologies and Expression Analysis (LTEA) Assay for Keratin 19 (KRT19) using HepaRG (AID 2283512)
In short: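 Differentiated human HepaRG cells, plated 48 h, were exposed in duplicate for 48 h in serum-free induction medium to eight half-log concentrations up to 100 uM in 0.5% DMSO. KRT19 mRNA was quantified by qRT-PCR, normalized to ACTB, GAPDH and POLR2A, and fitted bidirectionally versus DMSO.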

[17] = read-out: JUN Transcription Factor, JUN (gene 3725); assay: LTEA_HepaRG_JUN: Life Technologies and Expression Analysis (LTEA) Assay for JUN Transcription Factor using HepaRG (AID 2283513)
In short: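 HepaRG cells, 48 h post-plating, exposed 48 h in serum-free induction medium to 8-point half-log series (top 100 uM, 0.5% DMSO), duplicate; mRNA by qRT-PCR (TaqMan, Fluidigm), normalized to ACTB/GAPDH/POLR2A; bidirectional fit vs DMSO.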

[18] = read-out: Lipoprotein lipase (LPL), LPL (gene 4023); assay: LTEA_HepaRG_LPL: Life Technologies and Expression Analysis (LTEA) Assay for Lipoprotein lipase (LPL) using HepaRG (AID 2283515)
In short: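 Differentiated human HepaRG cells in serum-free induction medium were exposed in duplicate for 48 h to eight half-log concentrations (top 100 uM) in 0.5% DMSO. LPL mRNA was quantified by TaqMan qRT-PCR, normalized to ACTB, GAPDH and POLR2A.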

[19] = read-out: Lipase C (LIPC), LIPC (gene 3990); assay: LTEA_HepaRG_LIPC: Life Technologies and Expression Analysis (LTEA) Assay for Lipase C (LIPC) using HepaRG (AID 2283514)
In short: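 Differentiated human HepaRG cells in serum-free induction medium were exposed in duplicate for 48 h to eight concentrations (top 100 uM, half-log steps, 0.5% DMSO). LIPC mRNA was quantified by TaqMan qRT-PCR, normalized to ACTB, GAPDH and POLR2A, with bidirectional fitting versus DMSO.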

[20] = read-out: Cytochrome P450 7A1 (Homo sapiens) (UniProt P22680); assay: LTEA_HepaRG_CYP7A1: Life Technologies and Expression Analysis (LTEA) Assay for Cytochrome P450 7A1 (CYP7A1) using HepaRG (AID 2283496)
In short: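 HepaRG cells plated 48 h, then switched to serum-free induction medium and exposed in duplicate for 48 h to 8-point half-log series from 100 uM in 0.5% DMSO. CYP7A1 mRNA by qRT-PCR (TaqMan), normalized to ACTB/GAPDH/POLR2A; bidirectional fit versus DMSO.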

Measured: AC50

Hypoxia-inducible factor 1-alpha (Homo sapiens), sequence (Q16665 whole entry, looked up): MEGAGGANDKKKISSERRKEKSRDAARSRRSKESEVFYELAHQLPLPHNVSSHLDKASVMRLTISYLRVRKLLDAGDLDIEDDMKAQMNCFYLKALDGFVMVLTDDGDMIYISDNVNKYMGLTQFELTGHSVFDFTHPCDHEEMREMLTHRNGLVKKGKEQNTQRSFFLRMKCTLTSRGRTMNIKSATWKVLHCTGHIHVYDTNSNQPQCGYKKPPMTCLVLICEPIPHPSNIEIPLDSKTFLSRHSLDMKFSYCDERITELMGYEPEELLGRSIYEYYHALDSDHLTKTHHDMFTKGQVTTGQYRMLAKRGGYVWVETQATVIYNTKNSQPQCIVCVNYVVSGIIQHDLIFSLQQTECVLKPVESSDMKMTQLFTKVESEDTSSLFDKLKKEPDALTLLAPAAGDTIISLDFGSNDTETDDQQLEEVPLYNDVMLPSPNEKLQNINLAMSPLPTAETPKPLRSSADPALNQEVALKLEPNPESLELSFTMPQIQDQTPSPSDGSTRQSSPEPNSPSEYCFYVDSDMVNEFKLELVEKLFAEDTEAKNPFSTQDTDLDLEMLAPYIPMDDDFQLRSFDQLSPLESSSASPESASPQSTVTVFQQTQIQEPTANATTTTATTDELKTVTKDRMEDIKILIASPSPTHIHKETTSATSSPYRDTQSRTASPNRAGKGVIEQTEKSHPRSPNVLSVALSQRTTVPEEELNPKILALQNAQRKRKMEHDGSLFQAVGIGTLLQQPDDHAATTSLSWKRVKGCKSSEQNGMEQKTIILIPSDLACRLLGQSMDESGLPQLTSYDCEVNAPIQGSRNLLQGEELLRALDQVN

C[C@]12CC[C@@H]3c4ccc(O)cc4CC[C@H]3[C@@H]1CCC2=O
active: [6] 33.2 µM | [8] 72.7 µM | [10] 50 µM
not listed: [19] | [20]
inactive: all other assays above

CCCCCCCCCCCCO
not listed: [17] | [20]
inactive: all other assays above

O=c1ccc2ccccc2o1
not listed: [17]
inactive: all other assays above

Cc1c2ccccc2c(C)c2c1ccc1ccccc12
inactive: [2] | [3] | [5] | [15] | [17]
active: [20] 65.9 µM | [1] 39.4 µM | [4] 50 µM | [7] 90.9 µM | [8] 52.5 µM | [9] 63.3 µM | [11] 82.1 µM | [12] 70.3 µM | [13] 83 µM | [14] 13.5 µM | [16] 13.3 µM | [19] 30.6 µM | [18] 82.5 µM

C[C@]12CC[C@@H]3c4ccc(O)cc4CC[C@H]3[C@@H]1CC[C@H]2O
active: [6] 12.5 µM | [8] 82.2 µM | [10] 50 µM | [19] 81.9 µM
not listed: [7]
inactive: all other assays above

CN(C[C@@H](CC[N+]12CCC(C3CCCCC3)(CC1)CC2)c1ccc(Cl)c(Cl)c1)C(=O)c1cc(C(F)(F)F)cc(C(F)(F)F)c1
inactive: [3]
active: [20] 23.4 µM | [1] 34.2 µM | [2] 60.9 µM | [4] 91.2 µM | [5] 15.8 µM | [6] 71.9 µM | [7] 50 µM | [8] 67.4 µM | [9] 20 µM | [10] 24.1 µM | [11] 12.2 µM | [12] 13.9 µM | [13] 75.6 µM | [14] 78 µM | [15] 15.8 µM | [16] 26.4 µM | [19] 15.8 µM | [18] 36 µM

Cc1occc1C(=O)Nc1ccc(C(=O)N2CCC(F)(F)/C(=C\C(=O)N3CCC(N4CCCCC4)CC3)c3ccccc32)cc1
inactive: [2] | [3] | [4] | [6] | [7] | [9] | [11] | [15]
active: [20] 17.2 µM | [1] 52 µM | [5] 31.2 µM | [8] 31.2 µM | [10] 5.3 µM | [12] 46.1 µM | [13] 51.9 µM | [14] 27.5 µM | [16] 49.6 µM | [19] 45.4 µM | [18] 31.2 µM

Cc1cccc2ccccc12
not listed: [17]
inactive: all other assays above

Cc1ncc(CO)c(CO)c1O
not listed: [7]
inactive: all other assays above
